Sm TGR block: inhibitors of Schistosoma mansoni thioredoxin glutathione reductase; AID 485364; purified TGR, DTNB reduction, TNB absorbance 405 nm; actives 3% (n = 360,000); Q962Y6; Potency, µM (highest dose often 114 µM), most hits filed as inhibitors; further: nearly all actives have a fitted effect of over 60% in size
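TGR 20 nM + NADPH 100 uM (dispensed conc.), cpd preinc 15 min RT; start with NADPH (500 uM addition) then DTNB (15 mM addition). Kinetic TNB absorbance, 405 nm filter. Four-parameter Hill fit across titration.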
FMDV antiviral: blocks foot and mouth disease virus; FMDV antiviral cell-based qHTS; Potency, µM (highest dose often 57.9 µM), actives largely listed as inhibitors; actives 1.2% (n = 410,000); AID 1159524; calls by dose curve; tested in HEK293T cells; further: read-out not given here; nearly all actives have a fitted effect of over 45% in size
Vaccinia mCherry: vaccinia inhibition (mCherry reporter) | actives 0.63% (n = 310,000) | AID 720579 | Potency, µM (highest dose often 36.5 µM), hits mostly inhibitors | Vaccinia virus mCherry reporter infection, fluorescence; calls by dose curve; tested in A549 cells; further: nearly all actives have a fitted effect of over 35% in size
HCMV inh: human cytomegalovirus inhibition | activity change, negative = inhibition, % at 57.5 µM | HFF cells, HCMV-luciferase reporter, 72 h; stronger effect = lower value | actives 4.5% (n = 410,000); in the data active means activity change below about -60%; inconclusive means no clear call, values can overlap the other calls; inactive means above about -39%
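Compounds were evaluated in HFFs infected with an HCMV luciferase reporter virus (MOI 1 PFU/cell). Luciferase in lysates collected 72 h post infection served as the replication measure.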
Vaccinia Venus: inhibitors of vaccinia virus (Venus reporter); Vaccinia virus Venus reporter expression, fluorescence; Potency, µM (titrated, usually from 36.5 µM), usual class: inhibitors; actives 0.46% (n = 330,000); calls by dose curve; tested in A549 cells; further: nearly all actives have a fitted effect of over 30% in size
HCV inhibitor: blocks hepatitis C virus; Huh7.5.1 HCVcc-Cre infection, luciferase reporter, 44 h; Potency, µM (highest dose often 41.8 µM), usual class: inhibitors; actives 3.4% (n = 340,000); AID 651820
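Luciferase read-out (15 sec integration) after a 15 min room-temperature substrate step quantifies HCVcc-Cre infection. Cells, 1,000 per well, had compound added 4 h post-plating, then virus at ~0.5 moi, and were cultured 44 h.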
Hits are given with their value; 0 = inactive; ? = inconclusive; - = not tested or not shown; [ ] = another dose, or the depositor's remark. Compounds with a hit are over-represented: about 9.3% of the library has one in this group of screens. Unless noted, the call rests on the fitted dose curve; in most records, active means well fitted curve in the direction sought with a large enough effect; inconclusive means small, poorly fitted or top-dose-only effect, or another doubt; inactive means no such curve, though single readings can be large; an effect the other way counts as inactive or inconclusive.

SMILES	Sm TGR block	FMDV antiviral	Vaccinia mCherry	HCMV inh	Vaccinia Venus	HCV inhibitor
CC(=O)C1CN(S(=O)(=O)c2ccc(C)cc2)C(c2ccccc2)CC1C (stereo unspecified)	-	0	0	-60	0	-
CN(C)C(CNc1ncnc2sccc12)c1ccccc1 (stereo unspecified)	0	0	0	0	0	0
Cc1ccc(C)c(OCc2cc(C(=O)N3C[C@@H](C)O[C@@H](C)C3)no2)c1	0	0	0	0	0	?
O=C(Nc1ccccc1)C(=O)Nc1cccnc1	0	0	0	0	0	0
Cc1ccc(C)c(N2CCN(S(=O)(=O)c3cc(C(=O)Nc4ccc(Oc5ccccc5)cc4)ccc3F)CC2)c1	0	0	?	-65	0	-
O=[N+]([O-])c1ccc(Sc2ncccn2)c([N+](=O)[O-])c1	10µM	14µM	?	-97	?	?
COc1ccc(F)cc1S(=O)(=O)NCC(c1ccco1)S(=O)(=O)c1ccc(F)cc1 (stereo unspecified)	0.316µM	0	0	0	0	-
Clc1ccc(OCCCCCN2CCCC2)c(Br)c1	0	0	0	?	0	10µM
Cc1ccc(-n2c(=O)[nH]c3c(C(N)=O)nc(-c4ccc(C)o4)nc32)cc1	32µM	0	-	0	?	?
CC1(C(=O)NS(=O)(=O)C2CC2)CCCN(C(=O)c2cccs2)C1 (stereo unspecified)	-	0	0	-61	0	-
CN(CC(=O)Nc1ccc(Cl)c(C(F)(F)F)c1)C(=O)CCc1nc2ccccc2c(=O)[nH]1	0	0	0	0	0	?
Cc1cccc(C)c1NC(=O)NC1CCc2ccccc21 (stereo unspecified)	0	0	-	?	-	0
CN(C)CCC=C1c2ccccc2CCc2ccccc21	7.1µM	?	?	?	0	?
CCOc1cc(C(c2c(C)[nH]n(-c3ccccc3)c2=O)c2c(C)[nH]n(-c3ccccc3)c2=O)ccc1O	3.2µM	?	0	-105	0	-
CNC(=O)/C(=C/c1ccc2c(c1)OCO2)NC(=O)c1ccc(Br)cc1	0	0	0	0	0	0
CCc1nc2ccc(C(=O)Nc3cccc(OC)c3)cn2c1N(CC)CCOC	-	0	0	0	0	-
Cc1nc(-c2noc(-c3ccccc3Cl)n2)c(C(F)(F)F)o1	0	0	-	0	-	0
COc1ccc(Cl)c(-c2cc(C(=O)Nc3ccc(C)c(NS(C)(=O)=O)c3)[nH]n2)c1	-	?	0	0	?	-
CN(Cc1ccc2c(c1)OCO2)C(=O)c1cc(-c2ccccc2)c(N2CCOCC2)s1	0	0	-	0	-	10µM
Cc1ccc2c(C)nc(Nc3nc(CSc4nc5ccccc5s4)cc(=O)[nH]3)nc2c1	-	0	0	?	0	?
COc1ccc(Nc2ncc(C(=O)N3CCN(c4cccc(Cl)c4)CC3)c3ccccc23)cc1	0	?	0	0	0	-
O=C1/C(=C\c2cccs2)N=C(c2cccs2)N1Nc1ccccc1	0	-	0	-78	0	?
CCCCc1nc(C(N)=O)c2[nH]c(=O)n(-c3ccccc3F)c2n1	0	0	-	-	-	0
Cc1c(C(=O)N2CCN(c3ccc([N+](=O)[O-])cc3)CC2)sc2ncn(CC(=O)N3CCOCC3)c(=O)c12	0	0	0	-80.4	0	0
O=C(NCC(c1ccco1)N1CCCCC1)c1ccc(COc2ccccc2)cc1 (stereo unspecified)	0	?	0	0	0	13µM
SMILES	Sm TGR block	FMDV antiviral	Vaccinia mCherry	HCMV inh	Vaccinia Venus	HCV inhibitor
COc1ccc(-c2nn(-c3ccccc3)cc2/C=N/NC(=O)c2cccc(S(=O)(=O)Nc3ccccc3Cl)c2)cc1	0	0	0	-101.4	0	?
COc1cc(C(=O)NCc2nnc(SCC(=O)N3CCCCC3)o2)cc(OC)c1OC	0	0	0	0	0	0
O=C1NC(=Nc2ccccc2)S/C1=C\c1ccccc1	0	0	-	-86	-	0
CCc1ccc(-c2cc(C)no2)cc1S(=O)(=O)N1CCCN(Cc2ccc(F)cc2)C1	0	0	-	0	-	10µM
C#CCN(C[C@@H]1[C@@H](OC(=O)Nc2cccs2)[C@@H](OC(=O)Nc2cccs2)C[C@H](C(=O)OC)[C@@H]1C(=O)OC)S(=O)(=O)c1ccc(C)cc1	-	-	-	0	-	-
COC(=O)Cc1c(C)c2ccc(OC(C)C)cc2oc1=O	0	0	-	0	-	0
CCN(c1cccc(C)c1)S(=O)(=O)c1ccc2c(c1)N(C(C)=O)CCS2	0	0	0	-70	0	11µM
Cc1cccc(C)c1NC(=O)COC(=O)CCc1ccc(S(=O)(=O)N2CCCCC2)cc1	0	0	0	0	0	0
C/C(=N\NC(=O)CSCc1ccc([N+](=O)[O-])cc1)c1ccccc1O	0	0	0	0	0	?
Cc1cc(NC(=O)CSc2nc3c(sc4ccccc43)c(=O)n2CCCN2CCOCC2)n[nH]1	0	0	-	-	-	5.6µM
CCN1CCN(CC(=O)n2c3c(c4ccccc42)CC(C)CC3)CC1 (stereo unspecified)	0	0	-	0	0	3.2µM
COc1ccc(-c2noc(C3CCCN(C(=O)c4ccc(F)cc4)C3)n2)cc1 (stereo unspecified)	0	0	0	0	0	?
O=C(COC(=O)c1ccc(S(=O)(=O)N2CCCC2)cc1)Nc1cccc(Br)c1	0	0	-	0	-	0
COc1cccc(C2=NO[C@@H]3C(=O)N(c4ccc5c(c4)OCCO5)C(=O)[C@H]23)c1OC	40µM	0	-	0	-	0
CCc1ccc(-c2nc(SCC(=O)N(CCOC)c3c(N)n(Cc4ccccc4)c(=O)[nH]c3=O)n[nH]2)cc1	0	0	0	-78.7	0	0
Cc1nn2c(=O)cc(COC(=O)c3ccc(NC(=O)COc4ccc(C)c(C)c4)cc3)nc2s1	0	11µM	0	0	0	-
C=CCNc1sc(C(=O)c2ccccc2)c(N)c1-c1nc2ccccc2s1	0	0	0	-	?	0
CCC(Cc1ccccc1)NCc1c(C(=O)O)c(C)n(Cc2ccccc2)c1C (stereo unspecified)	0	0	0	-74	0	0
COC(=O)c1ccc(NC2CC(=O)N(c3ccccc3C)C2=O)cc1 (stereo unspecified)	32µM	0	0	0	0	0
COc1ccc(CNc2ncnc3sccc23)cc1	0	?	0	-73	0	?
Cc1nn2c(=O)cc(COC(=O)c3ccc(NC(=O)CCc4ccccc4)cc3)nc2s1	0	11µM	0	0	0	-
CC(C)CNC(=O)COC(=O)c1c2c(nc3ccccc13)/C(=C/c1cccs1)CC2	0	0	?	0	?	?
O=C(NCCc1c[nH]c2ccccc12)c1cc(Cl)c2c(c1)OCO2	0	0	0	0	0	?
Cn1c(=O)c2c(nc(SCCN3CCCCC3)n2Cc2ccccc2)n(C)c1=O	0	0	-	0	-	?
CSc1nc(-c2ccccc2)nn1C(=O)c1ccc(Cl)cc1	0	0	0	0	0	0
COc1ccc(C(=O)Nc2ccc(NC(C)=O)cc2)cc1S(=O)(=O)N1CCCCC1C (stereo unspecified)	0	0	-	-	-	?
Cn1cc(CN2CCC(C(O)c3cccs3)CC2)c(-c2ccccc2F)n1 (stereo unspecified)	0	0	0	0	0	0
CCCc1cc(=O)[nH]c(SCc2ccc(F)cc2)n1	0	0	0	0	0	0
COc1cccc(C(=O)COc2ccccc2N2C(=O)C3C4C=CC(C4)C3C2=O)c1 (stereo unspecified)	0	0	0	0	0	0
O=C(CCl)N(CCCNC(=O)C(F)(F)F)c1ccc([N+](=O)[O-])cc1	2.8µM	20µM	0[7.34 µM]	-101	0[7.34 µM]	?
